Reference: PubChem BioAssay AID540364 (The Scripps Research Institute Molecular Screening Center, 2011)
Out of some 360,000 compounds screened, about 2,000 (0.56%) were called active.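 The calls were made as follows: active = activation above the average of all compounds screened plus 3 SD, cutoff fixed separately per campaign (cut at about 7.5% in these data); inactive = the rest.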 Only a selection was taken, and actives are over-represented in it overall.

Experiment: GAA850 frataxin promoter reporter upregulation – cell-based, luciferase luminescence, HEK293 lucGAA850, primary screen (AID 540364);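 also: 0% = DMSO wells and 100% = 10 µM SAHA wells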
Conditions: HEK293 lucGAA850 FXN promoter luciferase reporter, 24 h; at 6 µM; stronger effect = higher value; percent of 10 µM SAHA response

Row | Structure (SMILES) | activation
1 | CSCCC(NC(=O)COc1ccccc1)C(=O)OCC(=O)c1cc2ccccc2o1 (centres undefined) | -0.05% (inactive)
2 | O=C(NCc1ccco1)c1cc2sccc2n1Cc1ccc(F)cc1 | 0.82% (inactive)
3 | N#CC1=C(SCc2ccc(C#N)cc2)N=C(N)C(c2nc(-c3ccccc3)cs2)C12CCCCC2 (centres undefined) | 9.79% (active)
4 | O=C1C=C(c2ccnc3cc(Cl)ccc23)C[C@@H](c2ccc3c(c2)OCO3)C1 | -1.07% (inactive)
5 | O=C1[C@H]2[C@@H](c3ccc(Cl)cc3)N3C(=O)N(c4cccc(F)c4)C(=O)[C@@]3(Cc3ccccc3)[C@H]2C(=O)N1C1CCCCC1 | 8.92% (active)
6 | COCc1cc(=O)oc2cc(NS(=O)(=O)c3ccc(C)cc3)ccc12 | 0.66% (inactive)
7 | O=C(COC(=O)COc1cccc(F)c1)NCC1CCCCC1 | 2.16% (inactive)
8 | COc1ccc(C)cc1NC(=O)CSc1nc(SC)ns1 | -0.57% (inactive)
9 | c1c2c(cc3sc(N4CCCCC4)nc13)OCCO2 | -6.92% (inactive)
10 | Cc1noc(C)c1-c1ccc2ncnc(NC(C)c3ccco3)c2c1 (centres undefined) | 10.2% (active)
11 | CC[C@]1(C(=O)OC)[C@H]2C(=O)N(C)C(=O)[C@H]2[C@H]2CN(C)C(=NCc3ccccc3)N21 | -0.41% (inactive)
12 | CC(C)c1ccc(NS(=O)(=O)c2cn(C)c(=O)n(C)c2=O)cc1 | 14.8% (active)
13 | CCNC(=O)N(CC)C[C@H]1N[C@@](CC)(C(=O)OC)[C@H]2C(=O)N(Cc3ccccc3)C(=O)[C@@H]12 | 0.95% (inactive)
14 | O=c1oc2ccccc2cc1-c1csc(Nc2ccc(O)cc2)n1 | 22.5% (active)
15 | Cn1cc(S(=O)(=O)NC(c2ccccc2)c2ccccc2)c(=O)n(C)c1=O | -1.45% (inactive)
16 | O=C(Nc1ccc2c(c1)OCCO2)c1ccoc1 | 0.23% (inactive)
17 | COc1ccc(NS(=O)(=O)c2ccc3oc(SCC(N)=O)nc3c2)cc1 | -1.75% (inactive)
18 | COc1cc2c(cc1CNC[C@H]1O[C@@H](n3cnc(C(N)=O)n3)[C@H](O)[C@@H]1O)OCO2 | -0.43% (inactive)
19 | COc1ccc(C2CC(=O)Nc3sc(=N)c4c(N)c(C#N)c(N)nc4c32)cc1OC (centres undefined) | 5.47% (inactive)
20 | CC(C)NC(=O)C1(C)CCCCN1Cc1cccc(C(F)(F)F)c1 (centres undefined) | 0.98% (inactive)
21 | Cc1ccc(NC(=O)c2sc3nc(N)c(C#N)cc3c2N)cc1 | 9.04% (active)
22 | CC(=O)CCS(=O)(=O)c1ccc(C)c(C)c1 | 0.08% (inactive)
23 | CCCCNC(=O)N(O)C1N(/N=C/c2ccc(N(C)C)cc2)C(=S)SC1(C)C (centres undefined) | 1.55% (inactive)
24 | O=C1[C@H]2[C@@H](c3ccc(C(F)(F)F)cc3)N[C@]3(CCCN(Cc4ccc(Br)cc4)C3=O)[C@H]2C(=O)N1Cc1ccccc1 | -7.76% (inactive)
25 | O=C(CC1NCCNC1=O)Nc1cc(Cl)cc(Cl)c1 (centres undefined) | 1.12% (inactive)
26 | CCOc1ccc2[nH]c(=O)c(CN(Cc3nnnn3CCc3ccccc3)CC3CCCO3)cc2c1 (centres undefined) | 1.4% (inactive)

Row | Structure (SMILES) | activation
27 | Cc1cc(C(=O)N2CCN(c3ccccn3)CC2)c(C)o1 | 1.36% (inactive)
28 | Cc1ccc(C)c(OCCC(=O)OCC(=O)NC(=O)NCc2ccccc2)c1 | 1.32% (inactive)
29 | O=c1c2c(-c3ccccc3)ccnc2[nH]n1-c1ccccc1 | 2.17% (inactive)
30 | CCC1(CC)Cc2ccccc2-c2nc(CCl)[nH]c(=O)c21 | 8.24% (active)
31 | Cc1cc(=O)oc(C)c1C(=O)NCc1ccc(F)cc1 | 14% (active)
32 | Cc1nc(-c2ccc(F)cc2)c(CC(=O)Nc2cc(S(=O)(=O)N3CCCCC3)ccc2C)s1 | 18.7% (active)
33 | O=C(N[C@H]1C/C=C\C(c2cccc(F)c2)N(Cc2ccccc2)C(=O)C1)OCC1c2ccccc2-c2ccccc21 (some centres undefined) | -2.16% (inactive)
34 | COc1ccccc1CCNC(=O)c1cnccn1 | 2.62% (inactive)
35 | COc1ccc(N(CCC#N)S(=O)(=O)c2ccc(Cl)cc2)cc1 | 9.52% (active)
36 | NC(=S)NN=C1CCCC(C(F)(F)F)C1 (centres undefined) | -0.39% (inactive)
37 | CC1CC2=C(CC1/C=N/NC(N)=S)C(C)(C)CCC2 (centres undefined) | -2.98% (inactive)
38 | OC(c1ccccc1)c1nc(/C=C/c2ccc(C(F)(F)F)cc2)cs1 (centres undefined) | 1% (inactive)
39 | Cn1cc(S(=O)(=O)Nc2ccc(Cl)cc2Cl)c(=O)n(C)c1=O | 1.45% (inactive)
40 | CSCCC(NC(N)=O)C(=O)N(C)CC(=O)Nc1ccc(C)cc1 (centres undefined) | 0.85% (inactive)
41 | CC(=O)N1CC2(C)CN(C(C)=O)CC(C)(C1)C2=O | 1.87% (inactive)
42 | Cc1ccc(C2CC(c3cccc(C)c3)n3nc(N)nc3N2)cc1 (centres undefined) | -0.54% (inactive)
43 | Cc1c(NC(=O)CSc2cccc3cccnc23)c(=O)n(-c2ccccc2)n1C | 2.68% (inactive)
44 | CCCNC(=O)CCc1c(C)nc2c(c(C)nn2-c2ccc(C)cc2)c1C | 0.2% (inactive)
45 | COC(=O)CCSc1cc([N+](=O)[O-])cc2c1c(C1OCCS1)nn2-c1ccccc1 (centres undefined) | 4.76% (inactive)
46 | CC(=O)c1ccc(N2CCN(C(=O)C3CCN(S(=O)(=O)c4ccc5c(c4)CC(C)N5C(=O)C4CC4)CC3)CC2)cc1 (centres undefined) | 1.92% (inactive)
47 | Fc1ccc2nc(N3CCCCC3)sc2c1 | 8.32% (active)
48 | CC(C)N1C(=S)SC(C)(C)C1n1oc(=O)n(-c2ccc(Cl)c(Cl)c2)c1=O (centres undefined) | -0.29% (inactive)
49 | COc1ccc(Cl)cc1NC(=O)CN(C)C(=O)CCCc1c[nH]c2ccccc12 | 9.56% (active)
50 | COc1ccc(-c2cc(C(F)(F)F)nc(S(C)(=O)=O)n2)cc1OC | 16.9% (active)
51 | Cc1ccc(S(=O)(=O)N(CCc2ccccc2)c2ccc3c(c2)C2CC3CCN2C(=O)OCc2ccccc2)cc1 (centres undefined) | 0.17% (inactive)
52 | O=S(=O)(c1ccccc1)N1CCc2ccccc21 | 1.28% (inactive)

Row | Structure (SMILES) | activation
53 | CCOC(=O)C1CCN(C(=O)Cn2nc(C)c3c(C)n(-c4ccccc4)nc3c2=O)CC1 | -0.2% (inactive)
54 | COc1ccccc1-c1cc(C(=O)N2CCCCC2)no1 | 3.83% (inactive)
55 | O=C(Nc1ccc(F)cc1)c1cc2c(s1)CCCC2 | 2.99% (inactive)
56 | CC[C@]1(C(=O)OC)[C@H]2C(=O)N(Cc3ccccc3)C(=O)[C@H]2[C@H]2CN=C(SCc3ccccc3)N21 | 15.5% (active)
57 | CN(N)c1nc(N2CCCC2)nc(N2CCCC2)n1 | 1.2% (inactive)
58 | N#C/C(=C(\O)CCl)c1nnc2n1CCCCC2 | -0.95% (inactive)
59 | C=CCn1c(SCc2ccccc2)nc2c1c(=O)[nH]c(=O)n2C | 4.04% (inactive)
60 | CCOc1ccc(S(=O)(=O)N2CCN(C(=O)c3oc4ccccc4c3C)CC2)cc1 | 1.62% (inactive)
61 | COc1ccc(S(=O)(=O)NCCCCOc2ccc(Cl)cc2)cc1 | 1.56% (inactive)
62 | Cc1cccc([C@@H]2[C@@H]3C(=O)N(Cc4ccccc4)C(=O)[C@@H]3[C@]3(Cc4ccc(Cl)cc4)C(=O)N(c4cccc(Cl)c4)C(=O)N23)c1 | 0.5% (inactive)
63 | O=C(NCc1ccco1)c1ccc(Cn2c(=O)c3sccc3n(Cc3ccc(F)cc3)c2=O)cc1 | 15.4% (active)
64 | CN1C(=O)/C(=N/OC(=O)c2ccccc2Br)c2ccccc21 | 2.92% (inactive)
65 | Nc1cccc(-c2cc(-c3ccccc3)nc(-c3cccc(N)c3)n2)c1 | 1.48% (inactive)
66 | Cn1c(=O)cc(OCCCC(=O)N2CCN(c3ccccn3)CC2)c2ccccc21 | -3.01% (inactive)
67 | O=C(O)c1ccccc1N=N/C(=N/Nc1cc(S(=O)(=O)O)ccc1O)c1ccccc1 | -1.25% (inactive)
68 | O=C(NC1CCCC1)c1cc(-c2ccccc2)on1 | 8.61% (active)
69 | CCN(CCN(C)C)C(=O)c1ccc2nc(C)c(N(C)C(=O)CCc3ccccc3)n2c1 | 0.72% (inactive)
70 | CCCCCOc1ccc(CSC2=NCCN2)cc1[N+](=O)[O-] | 8.36% (active)
71 | CC(=O)c1ccc(NC(=O)CCc2nnc3ccc(NCc4ccco4)nn23)cc1 | 3.69% (inactive)
72 | COc1ccc(C2NC(=O)C(=O)/C2=C(\O)c2ccc(Cl)cc2)cc1OC (centres undefined) | -0.36% (inactive)
73 | O=C(CNCCC1=CCCCC1)Nc1ccccc1N1CCCCCC1 | -0.31% (inactive)
74 | CC(Sc1nc2c([nH]c3ccccc32)c(=O)n1C)c1ccccc1 (centres undefined) | 13.8% (active)
75 | CCC(C)(C(=O)NC1CCCC1)N(C(=O)CNC(C)=O)c1ccc(C)cc1 (centres undefined) | -0.84% (inactive)
76 | CCOc1cc(/C=C2\SC(N3CCCCC3)=NC2=O)ccc1O | 1.52% (inactive)
77 | Cc1c(C(C)(C)O)[nH]c2ccc(C#N)cc12 | 2.02% (inactive)
78 | COc1cccc(-c2ccc(C#N)c(SCC(=O)NCCc3ccc(Cl)cc3)n2)c1 | 1.81% (inactive)

Row | Structure (SMILES) | activation
79 | COc1cccc(N(C(=O)c2ccn[nH]2)C2(C(=O)Nc3c(C)cccc3C)CCCCC2)c1 | -6.45% (inactive)
80 | Cc1cccc([C@@H]2[C@@H]3C(=O)N(Cc4ccccc4)C(=O)[C@@H]3[C@]3(C)C(=O)N(c4ccc(Br)cc4)C(=O)N23)c1 | 4.94% (inactive)
81 | COc1cc(C=NC2CCCCC2)ccc1O | -0.66% (inactive)
82 | COc1ccc(C(CNC(=O)c2cc3c(s2)CCCC3)N2CCOCC2)cc1 (centres undefined) | 1.32% (inactive)
83 | Cc1oc2c(F)c(F)c(F)c(F)c2c1S(=O)(=O)Nc1cccc(C(F)(F)F)c1 | -1.14% (inactive)
84 | CC1CCc2c(sc3nc4n(c(=O)c23)CCS4)C1 (centres undefined) | 3.94% (inactive)
85 | CC/C(=C(/c1ccccc1)c1ccc(OCC[N+](C)(C)C)cc1)c1ccccc1 | -0.77% (inactive)
86 | C[C@H](CO)N1C[C@H](C)[C@@H](CN(C)S(=O)(=O)c2ccc(Oc3ccccc3)cc2)OCc2cn(nn2)CCCC1=O | -2.73% (inactive)
87 | COc1ccc(-c2cc(NC(C)=O)c3ncc(-c4cc(OC)c(OC)c(OC)c4)n3c2)cn1 | -2.13% (inactive)
88 | O=C1N=C(N2CCc3ccccc3C2)S/C1=C\c1ccc(O)cc1 | -0.01% (inactive)
89 | CCOc1ccc(NC(=S)N2CCCCCC2)cc1 | 1.3% (inactive)
90 | CCc1ccc2nc3sc(C(=O)Nc4nnc(CC)s4)c(N)c3cc2c1 | 3.44% (inactive)
91 | CC[C@]12c3[nH]c4ccc(Cl)cc4c3CCN1C(=O)[C@@H](CC(=O)NCCCOC)C[C@@H]2C(=O)N1CCN(C(=O)C2CC2)CC1 | -1.48% (inactive)
92 | CCOC(=O)C1=C(CC)Nc2ccccc2N=C1NC(=O)c1cccc(S(=O)(=O)N2CCCC2)c1 | -2.08% (inactive)
93 | CNC(=O)c1cccc2nc3ccccc3nc12 | 3.97% (inactive)
94 | Cc1ccc(C)c(NC(=O)c2ccc3nccnc3c2)c1 | -0.14% (inactive)
95 | C#CC(C)(C)NC(=O)CSc1nc2c(c(=O)n(C)c(=O)n2C)n1CCCC | 0.86% (inactive)
96 | COc1ccc(CN2C(=O)CN=C2Nc2ccc(C)cc2C)cc1 | 2.67% (inactive)
97 | Cc1ccc(-c2nc3ccccc3[nH]c2=O)cc1 | 8.59% (active)
98 | Cc1ccc2cc(/C=N/NC(=O)[C@@H]3CCCN3)c(Cl)nc2c1 | 0.79% (inactive)
99 | COc1ccccc1N(CC(=O)Nc1ccc(C)cc1Cl)S(=O)(=O)c1cccs1 | 0.98% (inactive)
100 | COc1ccc(C(C#N)Nc2ccc(C)cc2)cc1 (centres undefined) | -0.7% (inactive)
101 | O=C(Nc1nnc(S(=O)(=O)N2CCCCCC2)s1)c1cccc(Br)c1 | 11% (active)
102 | CC1(C(=O)NCc2ccc3c(c2)OCO3)CCN1C(=O)Cc1cccc2ccccc12 (centres undefined) | 0.09% (inactive)
103 | Cn1c(=NC(=O)c2ccc3c(c2)OCCO3)sc2cc(S(C)(=O)=O)ccc21 | -0.86% (inactive)
104 | Cc1ccc(NC(=O)c2ccc(Oc3ncccn3)cc2)cc1 | 3.47% (inactive)
